Screening results (PubChem BioAssay)
Pf apPOL block: Pf-apPOL DNA polymerase inhibition. inhibition, % at 10 µM. AID 1794808. Recombinant Pf-apPOL, molecular beacon fluorescence, 1.5 h. actives 0.25% (n = 210,000)
mHTT CaM bind: inhibitors of human mutant huntingtin-calmodulin interaction; P42858; AlphaScreen His-mHTT/GST-CaM binding, luminescence; inhibition, % at 15 µM; actives 3.6% (n = 190,000);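 note: 0% = both proteins with DMSO and 100% = one protein alone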
Active calls of the source: *; i = inactive; x = not tested or not shown; + = active, no number. Shown are actives, neighbours in structure and some others; about 3.6% of the full set was active somewhere. Cut-off read from the data, not from the text of the source: active = inhibition above about 50%; inactive = the rest.

SMILES	Pf apPOL block	mHTT CaM bind
COc1cc(OC)c(OC)cc1/C=C1/N=C(c2cc(Cl)ccc2Cl)OC1=O	3	0
N#CSC(C#N)Cc1ccccc1 (configuration not stated)	-7	42
COc1ccc(NS(=O)(=O)c2ccc(NS(=O)(=O)c3ccc(OC)cc3)cc2)cc1	-6	4
O=C1CCCC2=C1C(c1cccc([N+](=O)[O-])c1)Nc1ccc(C(=O)c3ccccc3)cc1N2 (configuration not stated)	-8	56*
Fc1ccc(CN2CCSCC2)cc1	0	5
Cc1cc2c(cc1C)NC(=O)CC(C(F)(F)F)=N2	-1	-5
COC(=O)c1n[nH]nc1[N+](=O)[O-]	x	-1
Cc1cc(C)c(NC(=O)C(C)Sc2nnnn2C)c(C)c1 (configuration not stated)	-8	-1
COc1ccc(N2CC(c3nnc(NC(=O)Cc4ccc(Cl)cc4)o3)CC2=O)cc1 (configuration not stated)	-1	5
O=C(NCCC1=CCCCC1)c1cc2cc(Br)ccc2oc1=O	-2	-4
CCc1cc2nn(CC3CCCO3)c(=O)n2c(C(C)C)n1 (configuration not stated)	1	-16
O=C(Nc1cccn2c(C3CCC3)nnc12)C1CCCO1 (configuration not stated)	-2	-1
O=C(c1ccccc1Br)N1CCC(c2nnc(-c3ccc(F)cc3)o2)CC1	-3	-8
O=S(=O)(O)c1cc(Br)ccc1I	-14	x
COc1cc(/C(C#N)=C/c2ccc(Cl)cc2)c([N+](=O)[O-])cc1OC	1	14
COc1cc(NC(=O)N2CCc3cn(C)c4cccc(c34)C2)cc(OC)c1	-1	-2
COc1cc(NC(=O)N2CCn3cccc3C2Cc2ccccc2)cc(OC)c1 (configuration not stated)	-6	27
O=[N+]([O-])c1ccc(NNc2ccccc2)c([N+](=O)[O-])c1	x	69*
COc1ccc(C=Nc2ccc(C(N)=O)cc2)cc1O	-1	-4
Cc1ccccc1CNc1ccc2cn[nH]c2c1	-4	62*
COc1ccc(C2C=C(c3cccs3)Nc3ncnn32)cc1OC (configuration not stated)	-3	6
Cc1cccc(N2C(N)=C(C#N)C(c3cc(Br)cs3)C3=C2CCCC3=O)c1 (configuration not stated)	80*	51*
COc1ccccc1/C=C1\C(=O)Nc2ccc(Cl)cc21	-1	24
O=[N+]([O-])c1ccc(OS(=O)(=O)c2ccc3ccccc3c2)c2ncccc12	x	100*
O=c1[nH]c2c(=O)[nH]c(=S)[nH]c2nc1C=C(O)c1ccccc1	90*	x
SMILES	Pf apPOL block	mHTT CaM bind
CC(C)Cc1nc(SCC(=O)Nc2ccccc2)n[nH]1	2	-4
CC(CCc1ccccc1)Nc1nc(Cl)nc(NCCN2CCOCC2)n1 (configuration not stated)	2	62*
Cc1cc(C)c(NC(=O)c2cc3c(=O)n(CC(C)C)ccc3n2C)c(C)c1	-2	-5
Cc1ccc(-n2nc(C)c3sc(N4CCCC(C(=O)NCCc5ccco5)C4)nc32)cc1 (configuration not stated)	-6	28
Cc1cccc(C(=O)N2N=C(c3cccc(Br)c3)CC2(O)C(F)(F)F)c1 (configuration not stated)	0	19
COc1ccc(NC(=O)Cn2ccc3c(=O)[nH]ccc32)cc1Cl	78*	24
COc1ccc(-c2ccccc2)cc1NCc1cc(OC)c(O)c([N+](=O)[O-])c1	3	66*
CCc1ccc2c(Cl)c(C(=O)NC(C)C)sc2c1	2	-12
CN(C)c1ccc(NC(=O)c2ccc(Cn3cc([N+](=O)[O-])cn3)cc2)cc1	-4	75*
CCOc1ccc(CNS(=O)(=O)c2ccc3[nH]c4c(c3c2)CCCC4)cc1OC	0	59*
Cn1nc(C(=O)NCc2ccccc2)c2c1CCN(C(=O)c1ccco1)C2	-10	18
CC(=O)N1CCN(c2nc3c(s2)CC(C(=O)NCCN(C)C2CCCCC2)CC3)CC1 (configuration not stated)	1	11
Cc1c(C(=O)Nc2ccc(-c3nc4ncccc4o3)cc2)cccc1[N+](=O)[O-]	-1	-3
Cc1oc2c3c(ccc2c(=O)c1-c1ccccc1)OCN(Cc1ccccn1)C3	-10	69*
O=C(Nc1ccc(F)cc1)C1(S(=O)(=O)c2ccc(Cl)cc2)CC1	-1	-6
CCOc1cc(/C=C2/C(=O)ON=C2C)ccc1OCc1ccc(Br)cc1	11	13
Cc1ccc(N2CCN(Cc3nc(C(=O)NC4CC4)co3)CC2)cc1	0	92*
CC1=NN(C(=O)c2cc(Br)ccc2O)C(O)(c2ccccc2)C1 (configuration not stated)	-9	98*
CC(C)CC(=O)N1CCc2cn(C)c3cccc(c23)C1	-5	10
COC(=O)C1CN(CCc2ccccc2)CCS(=O)(=O)N1Cc1ccc(OC)cc1 (configuration not stated)	-2	7
O=C(O)CNS(=O)(=O)c1ccc([N+](=O)[O-])cc1I	-2	x
COc1ccc(CNc2ccc3c(c2)OCO3)cc1Br	-5	96*
O=C(c1cc(-c2ccncc2)nc2ccccc12)N1CCN(c2cccc(Cl)c2)CC1	-6	91*
COc1ccc(Nc2nc(-c3cccc(NC(C)=O)c3)cs2)cc1	3	44
O=C(Nc1nc(-c2ccccn2)cs1)c1cc2cc([N+](=O)[O-])ccc2s1	-28	23
SMILES	Pf apPOL block	mHTT CaM bind
O=C(NN1C(=O)c2ccccc2C1=O)c1cccc(Br)c1	-3	1
O=C(O)c1cc(NS(=O)(=O)c2ccc(Cl)cc2)cc(C(=O)O)c1	71*	-3
Cc1ccnc(NC(c2ccncc2)c2ccc3cccnc3c2O)c1 (configuration not stated)	5	100*
Cc1nn2c(NCc3ccccn3)c3c(nc2c1-c1ccccc1)CCCC3	1	63*
O=C(NCC1CCCO1)c1cc2n(n1)C(C(F)(F)F)CC(c1ccco1)N2 (configuration not stated)	-2	-4
N=c1c(C(=O)NCc2ccccc2)cc2c(=O)n3ccccc3nc2n1C1CCCC1	-4	-3
Cn1cccc1C1CC(c2ccccc2Cl)=NN1C(=O)CN1CCOCC1 (configuration not stated)	-1	22
COc1ccc(CNc2ccccc2SC)cc1Br	1	-31
CC(C)C(Nc1ncnc2ccccc12)C(=O)O (configuration not stated)	2	0
C=CCOc1ccc(/C=C2/C(=O)ON=C2C)cc1OC	-4	87*
Cc1cccc(Sc2nccnc2N2CCCC(C(=O)NCC(C)C)C2)c1 (configuration not stated)	-2	-3
Cc1ncc(CO)c2cc(C(=O)Nc3ccccc3)c(=N)oc12	-1	-3
CCC(=O)N1CCN(c2nc3c(s2)CC(C(=O)Nc2cccc(Cl)c2)CC3)CC1 (configuration not stated)	-1	17
COc1ccc(C2/C=C\CN[C@@H](Cc3ccccc3)C(=O)N2Cc2ccc(F)cc2)cc1 (some centres not stated)	0	64*
CCOc1ccc(N2CC(c3nnc(NC(=O)c4ccc(C)cc4)o3)CC2=O)cc1 (configuration not stated)	-2	60*
CCOc1c(C)cc(-c2ncccc2O)cc1C	0	-1
O=S(=O)(Cc1ccccc1)Nc1nc2ccccc2s1	3	0
Cc1noc(COC2CCCN(C(=O)c3cc(F)ccc3F)C2)n1 (configuration not stated)	-3	-10
